# Experimental data taken from the supplement of paper PMC6411743.
# ± gives the standard deviation of the averaged measurements. Targets with the largest changes are over-represented here; the source holds about 6,200 in all.
# Legend:
# Experiment in all cases: NP40-soluble protein abundance relative to vehicle (solubility fold change) (ratio); higher = more soluble protein in presence of AMP-PNP
# [1] = molecular target: A0A024R216|Q9Y3E1 (UniProt Q9Y3E1)
# Procedure, shortened: (§1)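 Crude Jurkat lysate, prepared by Dounce homogenisation, was exposed to eight concentrations from 0.1 to 10 mM for 10 min at room temperature and then 3 min at 37 °C. Solubilisation used 0.8% NP40 with benzonase for 60 min at 4 °C, followed by ultracentrifugation and TMT labelling of the supernatant for LC-MS/MS. After vsn normalisation of intensities, each value is the fold change against the detergent-processed vehicle within each replicate, across three independent experiments.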
# [2] = molecular target: A0A024RAC6 (UniProt Q14241)
# Procedure, shortened: as §1
# [3] = molecular target: A0A075B738|P16284|P16284-6 (UniProt P16284)
# Procedure, shortened: as §1
# [4] = molecular target: T1, A0A087WUL0|Q3LXA3 (UniProt Q3LXA3)
# T1 sequence (whole entry): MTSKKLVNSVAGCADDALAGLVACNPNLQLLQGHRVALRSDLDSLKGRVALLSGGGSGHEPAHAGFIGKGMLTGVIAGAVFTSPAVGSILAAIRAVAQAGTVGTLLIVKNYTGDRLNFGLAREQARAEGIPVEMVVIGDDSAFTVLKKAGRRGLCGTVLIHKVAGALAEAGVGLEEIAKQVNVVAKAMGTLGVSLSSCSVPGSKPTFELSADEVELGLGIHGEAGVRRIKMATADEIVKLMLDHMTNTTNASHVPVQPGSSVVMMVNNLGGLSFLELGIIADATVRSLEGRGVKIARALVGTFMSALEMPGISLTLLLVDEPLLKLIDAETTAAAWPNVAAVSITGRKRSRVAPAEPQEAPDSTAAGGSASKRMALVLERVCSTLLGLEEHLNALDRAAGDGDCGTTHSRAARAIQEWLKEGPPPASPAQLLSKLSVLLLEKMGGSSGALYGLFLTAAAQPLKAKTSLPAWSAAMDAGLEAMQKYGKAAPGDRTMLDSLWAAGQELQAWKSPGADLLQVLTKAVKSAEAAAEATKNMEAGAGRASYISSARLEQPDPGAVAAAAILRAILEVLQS
# Procedure, shortened: as §1
# [5] = molecular target: T2, A0A087WUT6|O60841 (UniProt O60841)
# T2 sequence (whole entry): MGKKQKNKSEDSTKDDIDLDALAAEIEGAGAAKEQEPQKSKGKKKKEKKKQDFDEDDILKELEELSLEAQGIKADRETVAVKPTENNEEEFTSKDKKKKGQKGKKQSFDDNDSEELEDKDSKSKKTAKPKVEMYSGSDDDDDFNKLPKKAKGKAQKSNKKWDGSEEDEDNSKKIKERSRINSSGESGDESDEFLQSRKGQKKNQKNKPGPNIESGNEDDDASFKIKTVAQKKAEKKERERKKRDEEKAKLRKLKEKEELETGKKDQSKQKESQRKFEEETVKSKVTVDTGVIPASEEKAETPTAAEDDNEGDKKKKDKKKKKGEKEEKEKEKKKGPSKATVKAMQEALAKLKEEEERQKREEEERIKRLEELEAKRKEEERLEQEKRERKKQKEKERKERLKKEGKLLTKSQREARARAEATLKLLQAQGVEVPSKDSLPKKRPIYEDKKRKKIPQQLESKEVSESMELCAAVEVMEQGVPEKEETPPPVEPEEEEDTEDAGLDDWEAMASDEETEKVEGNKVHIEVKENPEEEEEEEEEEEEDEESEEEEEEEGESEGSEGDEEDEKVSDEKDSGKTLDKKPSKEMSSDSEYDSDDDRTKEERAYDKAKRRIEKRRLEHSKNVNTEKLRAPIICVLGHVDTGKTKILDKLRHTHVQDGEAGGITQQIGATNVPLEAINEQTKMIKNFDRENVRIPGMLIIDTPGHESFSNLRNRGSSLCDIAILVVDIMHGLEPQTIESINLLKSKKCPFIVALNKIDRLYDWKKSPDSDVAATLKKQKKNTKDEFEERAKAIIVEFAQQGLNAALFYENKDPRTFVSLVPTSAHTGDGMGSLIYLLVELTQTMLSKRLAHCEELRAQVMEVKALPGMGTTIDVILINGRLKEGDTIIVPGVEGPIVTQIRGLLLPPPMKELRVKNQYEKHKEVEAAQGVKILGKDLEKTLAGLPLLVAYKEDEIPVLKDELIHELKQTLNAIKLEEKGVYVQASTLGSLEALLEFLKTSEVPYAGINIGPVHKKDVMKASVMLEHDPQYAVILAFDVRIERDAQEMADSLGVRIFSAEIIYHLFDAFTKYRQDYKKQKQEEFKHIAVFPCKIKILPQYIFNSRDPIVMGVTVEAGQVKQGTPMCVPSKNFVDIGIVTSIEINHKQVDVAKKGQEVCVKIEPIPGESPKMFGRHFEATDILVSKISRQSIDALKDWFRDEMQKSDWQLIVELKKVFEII
# Procedure, shortened: as §1
# A0A024RAC6, sequence (Q14241 whole entry): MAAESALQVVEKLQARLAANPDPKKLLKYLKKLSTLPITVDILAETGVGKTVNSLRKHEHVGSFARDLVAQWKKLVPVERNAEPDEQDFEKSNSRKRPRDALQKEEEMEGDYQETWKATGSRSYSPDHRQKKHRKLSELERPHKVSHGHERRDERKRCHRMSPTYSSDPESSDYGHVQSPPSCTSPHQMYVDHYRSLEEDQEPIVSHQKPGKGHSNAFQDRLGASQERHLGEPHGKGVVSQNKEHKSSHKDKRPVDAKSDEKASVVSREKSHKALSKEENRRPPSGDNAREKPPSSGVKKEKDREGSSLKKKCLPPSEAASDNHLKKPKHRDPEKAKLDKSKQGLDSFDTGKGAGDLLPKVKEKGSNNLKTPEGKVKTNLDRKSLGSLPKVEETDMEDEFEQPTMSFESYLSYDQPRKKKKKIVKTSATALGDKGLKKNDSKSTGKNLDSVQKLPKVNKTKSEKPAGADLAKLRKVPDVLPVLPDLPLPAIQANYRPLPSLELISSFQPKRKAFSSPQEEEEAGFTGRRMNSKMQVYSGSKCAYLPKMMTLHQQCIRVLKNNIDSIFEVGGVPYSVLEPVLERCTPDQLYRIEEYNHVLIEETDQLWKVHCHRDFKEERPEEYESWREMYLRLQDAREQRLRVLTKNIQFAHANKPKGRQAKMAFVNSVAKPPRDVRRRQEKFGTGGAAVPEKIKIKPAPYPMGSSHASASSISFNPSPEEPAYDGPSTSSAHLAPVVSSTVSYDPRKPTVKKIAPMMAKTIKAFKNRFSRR
# A0A024R216|Q9Y3E1, sequence (Q9Y3E1 whole entry, one chain of several): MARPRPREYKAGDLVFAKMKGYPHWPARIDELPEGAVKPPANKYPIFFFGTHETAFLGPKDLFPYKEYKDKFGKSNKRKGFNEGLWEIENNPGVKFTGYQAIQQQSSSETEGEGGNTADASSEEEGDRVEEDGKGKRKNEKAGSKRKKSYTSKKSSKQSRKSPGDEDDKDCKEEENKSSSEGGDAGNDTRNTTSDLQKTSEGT
smiles,measurement,setting,value
Nc1ncnc2c1ncn2[C@@H]1O[C@H](COP(=O)(O)OP(=O)(O)NP(=O)(O)O)[C@@H](O)[C@H]1O [adenylyl imidodiphosphate],NP40-soluble protein abundance,[1]; concentration: 1mM,1 ± 0.031
same,NP40-soluble protein abundance,[1]; concentration: 2mM,1.1 ± 0.17
same,NP40-soluble protein abundance,[1]; concentration: 4mM,1.05 ± 0.074
same,NP40-soluble protein abundance,[1]; concentration: 6mM,1.16 ± 0.074
same,NP40-soluble protein abundance,[1]; concentration: 8mM,1.11 ± 0.06
same,NP40-soluble protein abundance,[1]; concentration: 10mM,1.17 ± 0.14
same,NP40-soluble protein abundance,[2]; concentration: 1mM,1.05 ± 0.014
same,NP40-soluble protein abundance,[2]; concentration: 2mM,1.13 ± 0.076
same,NP40-soluble protein abundance,[2]; concentration: 4mM,1.06 ± 0.029
same,NP40-soluble protein abundance,[2]; concentration: 6mM,1.08 ± 0.044
same,NP40-soluble protein abundance,[2]; concentration: 8mM,1.06 ± 0.022
same,NP40-soluble protein abundance,[2]; concentration: 10mM,1.09 ± 0.019
same,NP40-soluble protein abundance,[3]; concentration: 1mM,1.02 ± 0.027
same,NP40-soluble protein abundance,[3]; concentration: 2mM,1.08 ± 0.095
same,NP40-soluble protein abundance,[3]; concentration: 4mM,1.01 ± 0.033
same,NP40-soluble protein abundance,[3]; concentration: 6mM,0.995 ± 0.011
same,NP40-soluble protein abundance,[3]; concentration: 8mM,0.98 ± 0.013
same,NP40-soluble protein abundance,[3]; concentration: 10mM,0.994 ± 0.032
same,NP40-soluble protein abundance,[4]; concentration: 1mM,1.02 ± 0.024
same,NP40-soluble protein abundance,[4]; concentration: 2mM,1.05 ± 0.05
same,NP40-soluble protein abundance,[4]; concentration: 4mM,1.03 ± 0.054
same,NP40-soluble protein abundance,[4]; concentration: 6mM,0.997 ± 0.01
same,NP40-soluble protein abundance,[4]; concentration: 8mM,0.963 ± 0.027
same,NP40-soluble protein abundance,[4]; concentration: 10mM,1.02 ± 0.036
same,NP40-soluble protein abundance,[5]; concentration: 1mM,1.05 ± 0.012
same,NP40-soluble protein abundance,[5]; concentration: 2mM,1.02 ± 0.018
same,NP40-soluble protein abundance,[5]; concentration: 4mM,1.02 ± 0.017
